High-throughput results: PubChem BioAssay, several laboratories
An excerpt weighted towards active compounds, which were near 4.3% of everything screened.
KKLEB cytotox: reduces viability of KKLEB cystic fibrosis airway cells. KKLEB CF airway cells viability, ATPlite luminescence, overnight; hits give low values; cells stimulated with P. aeruginosa culture filtrate. activity change (cytotoxicity), % at 5 µM. hit rate 0.36% among 360,000. AID 602141;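 active = corrected activity change at or below -50% at 5 µM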
CF NFkB block: cystic fibrosis NF-kB activation inhibition; hit rate 0.86% among 360,000; inhibition, % at 5 µM; KKLEB NF-kB-GFP reporter, PAF-induced, GFP fluorescence overnight; AID 588850;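 active = at least 50% inhibition at 5 µM, scaled per plate between neutral and stimulator controls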;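 also: PAF is a Pseudomonas aeruginosa culture filtrate used as stimulus; plate controls were PAF-stimulated DMSO wells for no effect and unstimulated DMSO wells for full effect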
Peg3 prom inh: reduces Peg3 promoter-driven luciferase expression in HeLa. HeLa PEG-Prom luciferase reporter, luminescence, overnight. inhibition, % at 20 µM. hit rate 1.7% among 360,000;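 active = inhibition of at least 50% at 20 µM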
HIF-2a block: HIF-2a inhibition. AID 624352. hit rate 0.72% among 360,000. inhibition, % at 18.8 µM. 786-0 RCC cells HIF-2a reporter, luciferase luminescence, overnight;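 active = inhibition of the luminescence signal of 40% or more relative to plate controls, in a single-dose primary screen at 18.75 µM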
MITF TRPM1 inh: reduces MITF-dependent TRPM1 promoter luciferase signal; AID 488899; SK-MEL-5 TRPM1 promoter luciferase, 24 h; inhibition, % at 12.5 µM; hit rate 0.83% among 330,000;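 active = mean inhibition across replicates of 60% or more, whatever share of single replicates reaches that level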
CHOP inhibitor: blocks CHOP induction under ER stress; CHO-K1 CHOP-promoter luciferase, tunicamycin-induced, 15-18 h; inhibition, % at 10 µM; hit rate 3.8% among 220,000; AID 2732;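 active = compounds that reduced the stress-induced luciferase reporter signal by more than about 70% of percent inhibition, limit read from the data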;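 also: 0% = tunicamycin plus vehicle and 100% = wells without tunicamycin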
Mdm2 MdmX conf: Mdm2/MdmX (human) interaction inhibition, confirmed; hit rate 99% among 740; SaOS-2 split-luciferase Mdm2/MdmX complementation, luminescence; shares compounds with HIF-2a block; inhibition, % at 8 µM;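 active = mean inhibition of the luminescence signal across two replicates at or above 26 percent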
Target sequence (O15151 whole entry, looked up): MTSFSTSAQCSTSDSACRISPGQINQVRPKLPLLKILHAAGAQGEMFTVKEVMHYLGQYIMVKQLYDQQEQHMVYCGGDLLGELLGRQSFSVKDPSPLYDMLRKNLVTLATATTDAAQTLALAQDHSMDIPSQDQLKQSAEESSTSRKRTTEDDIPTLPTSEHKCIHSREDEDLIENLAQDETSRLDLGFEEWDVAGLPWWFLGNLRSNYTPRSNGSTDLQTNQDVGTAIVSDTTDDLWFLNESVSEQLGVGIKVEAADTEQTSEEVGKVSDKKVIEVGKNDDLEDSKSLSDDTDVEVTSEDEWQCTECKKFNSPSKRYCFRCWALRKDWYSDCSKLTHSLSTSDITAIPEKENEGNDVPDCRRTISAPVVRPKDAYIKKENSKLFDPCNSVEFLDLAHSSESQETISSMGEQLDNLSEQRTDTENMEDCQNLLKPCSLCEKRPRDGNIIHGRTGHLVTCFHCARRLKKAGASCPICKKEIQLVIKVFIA
Target sequence (Q00987 whole entry, looked up): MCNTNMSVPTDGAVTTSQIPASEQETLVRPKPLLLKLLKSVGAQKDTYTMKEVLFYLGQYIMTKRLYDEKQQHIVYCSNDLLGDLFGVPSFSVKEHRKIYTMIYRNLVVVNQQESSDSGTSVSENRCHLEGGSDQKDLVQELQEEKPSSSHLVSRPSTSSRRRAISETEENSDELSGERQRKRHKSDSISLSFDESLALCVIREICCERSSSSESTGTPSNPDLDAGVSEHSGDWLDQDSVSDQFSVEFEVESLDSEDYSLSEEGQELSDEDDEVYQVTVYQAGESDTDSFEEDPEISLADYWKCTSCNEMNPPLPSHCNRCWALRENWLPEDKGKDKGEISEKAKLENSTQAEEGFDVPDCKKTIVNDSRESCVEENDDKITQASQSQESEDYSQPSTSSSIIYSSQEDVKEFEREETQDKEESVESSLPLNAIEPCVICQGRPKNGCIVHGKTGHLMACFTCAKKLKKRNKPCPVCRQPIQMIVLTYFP
HIF-2a conf: confirmation of HIF-2a inhibitors | shares compounds with HIF-2a block | 786-0 RCC cells, HIF-2a luciferase reporter luminescence, overnight | inhibition, % at 18.8 µM | hit rate 56% among 1,800 | AID 651580;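 active = mean inhibition across four replicates of at least 40 percent at the single tested concentration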
HIF-1a cs: inhibits HIF-1a reporter, a counter-screen for HIF-2a inhibitors; inhibition, % at 18.8 µM; shares compounds with HIF-2a block; MiaPaCa-2 HIF-1a luciferase reporter, desferoxamine, overnight; hit rate 72% among 1,800; AID 651589;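 active = mean inhibition of the reporter signal across four replicates at the single tested dose of 50% or more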
Numbers without * were called inactive; · = no result given.

SMILES	KKLEB cytotox	CF NFkB block	Peg3 prom inh	HIF-2a block	MITF TRPM1 inh	CHOP inhibitor	HIF-2a conf	HIF-1a cs	others
CC1CN(c2nc3ccccc3nc2NS(=O)(=O)c2ccccc2)CC(C)O1 (stereo not given)	17	-16	12	-1	0	·	·	·
CCOc1ccc(NC(=O)CN(C)S(=O)(=O)c2ccc(-c3ccc(=O)[nH]n3)s2)cc1	-18	0	-4	4	-3	·	·	·
NC(N)=[N+]1CCc2ccccc2C1	·	·	·	·	·	1	·	·
Cn1nnnc1Sc1ncnc2scc(-c3ccc(Cl)cc3)c12	-43	30	95*	86*	90*	·	99*	102*	Mdm2 MdmX conf=103*
BrC(=C\c1ccccc1)/C=N/Nc1ccc2nncn2n1	3	-5	-44	-96	1	12	·	·
O=C(c1cccs1)N1C[C@H](n2cc(C3CC3)nn2)[C@@H](O)C[C@@H]1c1ccc(Cl)cc1	5	9	16	3	·	·	·	·
CC1CCc2nc(NC(=O)c3ccco3)sc2C1 (stereo not given)	-31	-18	18	43*	32	71*	72*	88*
CC(C(=O)N(C)c1ccccc1)N1CCN(C(=O)c2ccccc2)CC1 (stereo not given)	8	-6	-2	15	2	·	·	·
COc1ccc(C(C(=O)NC2CCCCC2)N(C(=O)CCl)c2ccc(C)cc2)cc1 (stereo not given)	-93*	91*	69*	29	82*	40	·	·	Mdm2 MdmX conf=102*
COc1ccc(C(C)=O)cc1CSc1nnc(-c2ccc(Cl)cc2)n1-c1ccccc1	2	20	29	41*	31	4	16	27
O=C1C(=C(I)I)c2ccccc2-c2ccccc21	-100*	82*	104*	93*	99*	·	96*	103*
CCCc1nnc(NC(=O)c2nc(S(=O)(=O)Cc3cccc(C)c3)ncc2Cl)s1	-90*	94*	109*	69*	78*	·	22	106*
Nc1ccc(C2(c3ccc(N)cc3)c3ccccc3C(=O)c3ccccc32)cc1	1	21	44	42*	7	·	33	55*
CC(C)c1c(O)ccc2c1CC[C@H]1C(C)(C)CCC[C@]21C	-8	19	-14	-10	-5	·	·	·
O=Cc1ccc(-c2cccs2)s1	-19	3	-89	44*	-9	·	52*	-13
CCOC(=O)Cc1ccc(NC(=O)c2ccc(C(C)(C)C)cc2)cc1	-10	8	-45	90*	6	86*	97*	77*
O=C(CN1CCCc2ccccc21)N/N=C/c1c(O)ccc2ccccc12	-3	5	-23	-30	13	43	·	·	Mdm2 MdmX conf=97*
Cc1ccc(Cl)cc1NC(=O)c1cc2ccccc2cc1O	-55*	51*	2	-143	72*	82*	·	·	Mdm2 MdmX conf=101*
CCCC(=O)NC(c1ccc(Cl)cc1Cl)c1ccc2cccnc2c1O (stereo not given)	-7	-9	59*	12	66*	·	·	·	Mdm2 MdmX conf=85*
CCCOc1ccccc1/C=C1/C(=O)ON=C1C	3	-23	23	22	49	·	·	·
COc1ccc(OC)c(NC(=O)c2cc(-c3cc(C)ccc3O)n[nH]2)c1	-18	31	-22	-65	0	·	·	·
O=C(O)c1cccc(CSc2nnc(-c3ccc(Cl)cc3)o2)c1	5	-9	-40	70*	12	·	80*	26
Cc1cccc(CSC(Nc2ccc(F)cc2)=C(C#N)C#N)c1	-44	42	62*	-2	16	66	·	·	Mdm2 MdmX conf=94*
COc1ccc(/C=C/C(O)=C2/C(=O)N(C)C3(C)CC2c2ccccc2O3)cc1 (stereo not given)	-6	7	29	54*	20	-67	-5	54*
CN(Cc1ccccc1)Cc1nc2scc(-c3ccccc3)c2c(=O)[nH]1	-6	13	4	3	-17	9	·	·
SMILES	KKLEB cytotox	CF NFkB block	Peg3 prom inh	HIF-2a block	MITF TRPM1 inh	CHOP inhibitor	HIF-2a conf	HIF-1a cs	others
CCC(C)[C@H](NC(=O)N1CC(=O)Nc2ccccc21)C(=O)Nc1nccs1 (stereo not given in full)	23	-4	-1	14	-12	·	·	·
[O-][N+](=C(c1ccccc1)c1ccccc1)c1ccccc1	4	11	25	20	-20	·	·	·
COc1ccc(C(C(=O)NC2CCCCC2)N(C(=O)CCl)c2ccc(OC)cc2)cc1 (stereo not given)	-81*	72*	101*	30	82*	9	·	·	Mdm2 MdmX conf=95*
Nc1ncnc2c(C3OC(CO)C(O)C3O)c[nH]c12 (stereo not given)	-53*	83*	96*	50*	·	·	37	106*
Cc1nn(-c2ccccc2)c2[nH]c(=O)c(CNc3ccc(N4CCOCC4)cc3)cc12	6	10	-8	13	6	42	·	·
Cc1ccsc1C(=O)N1CCCC(N(C)Cc2ccccc2)C1 (stereo not given)	4	7	-3	-7	-13	·	·	·
Cc1cc(OC(=O)Nc2ccccc2)ccc1Cl	16	-7	-15	-46	·	·	·	·
Cc1ccc(C(=O)c2cccc(N)c2)cc1C	-14	-8	-19	84*	66*	79*	93*	56*
COc1ccc2oc3cc(NCCN(C)C)ccc3c(=O)c2c1	0	-95	-81	-37	·	·	·	·
Cn1nnnc1Sc1ncnc2scc(-c3cccc4c3sc3ccccc34)c12	-44	24	98*	62*	51	·	28	102*
O=C(Nc1ccccc1)c1cn(CCBr)cn1	-8	3	-153	-180	-36	·	·	·
COc1ccc(NS(=O)(=O)c2cccs2)cc1S(=O)(=O)N1CCOCC1	0	-6	13	2	10	·	·	·
NC(=O)CC(NC(=O)c1ccccc1)c1ccc(NCCc2ccc(Cl)cc2)c([N+](=O)[O-])c1 (stereo not given)	-14	2	16	50*	7	50	-3	33
COc1cc2ncc(S(=O)(=O)c3ccccc3)c(N3CCC4(CC3)OCCO4)c2cc1OC	6	17	24	40*	19	12	22	98*
